Among the data in PubChem BioAssay (NCATS) are activation values, retold here.

Each structure is given as a SMILES string. Where “and” joins values, the source holds several entries; their conditions need not be identical. Equal entries are not always repeated. Inconclusive results are not listed. Calls of active or inactive are those of the source. Unless noted, calls follow the shape of the dose curve; as a rule, active = well fitted activation curve with a large enough effect; inconclusive = small, poorly fitted or top-dose-only effect; inactive = flat fitted curve, though single readings scatter.
Also: % of control where 0% means no effect.

The first test can be described thus: qHTS assay for small molecule activators of the p53 signaling pathway (AID 651743; active = well fitted activation curve with a large enough effect in the signal ratio, not every such curve was filed as active; the % refers to the signal ratio; also: series mostly up to about 92 µM). To be noted: HCT-116 p53RE-bla, beta-lactamase FRET ratio, 16 h; activation: hits give high values. In a few lines: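 Read-out is fluorescence intensity from the LiveBLAzer B/G FRET substrate, added for 2 hours at room temperature after HCT-116 p53RE-bla cells had been incubated with compounds for 16 hours at 37 C.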
`O=S(=O)(c1ccc(O)cc1)c1ccc(O)cc1`: the activation was -2.48% (inactive).

Regarding `COc1ccc(O)c(C(C)(C)C)c1`, the activation is 1.43% (inactive).

`O=[N+]([O-])c1ccc(Oc2ccc(C(F)(F)F)cc2[N+](=O)[O-])cc1`: the activation was -0.528% (inactive).

Take `CN(C)P(=O)(N(C)C)N(C)C`: the activation was -2.55% (inactive).

`CCOc1ccc(C(C)(C)COCc2cccc(Oc3ccccc3)c2)cc1`: the activation is -0.0413% (inactive).

In the case of `COc1ccc(C(O)(c2cncnc2)C2CC2)cc1` (stereo unspecified), the activation was -2.74% (inactive).

Turning to `COC(=O)c1ccccc1CS(=O)(=O)NC(=O)Nc1nc(OC)cc(OC)n1`, the activation was -2.78% (inactive).

In the case of `CCC[CH2][Sn]([CH2]CCC)([O]C(C)=O)[O]C(C)=O`, the activation was 4.26% (inactive).

In the case of `O=P(O)(O)CCCl`, the activation was -3.48% (inactive) and 2.67% (inactive).

For `CCCCN(CC)C(=O)SCCC`, the activation is 2.73% (inactive).

Consider `NS(=O)(=O)C(F)(F)C(F)(F)C(F)(F)C(F)(F)C(F)(F)C(F)(F)C(F)(F)C(F)(F)F`, for which the activation was 13.9% (inactive).

For `CCOP(=O)(NC(C)C)Oc1ccc(S(C)=O)c(C)c1` (stereo unspecified), the activation was -0.147% (inactive).

On to `COP(=S)(OC)Oc1nc(Cl)c(Cl)cc1Cl`, for which the activation is 10.9% (inactive).

`COC(=O)c1ccccc1S(=O)(=O)NC(=O)N(C)c1nc(C)nc(OC)n1`: the activation is 0.955% (inactive).

As for `Clc1ccc(C(Cl)(Cl)Cl)cc1`, the activation is -4.01% (inactive).

As for `CCNc1nc(NC(C)(C)C)nc(SC)n1`, the activation is 13.8% (inactive).

Regarding `CC1CCCCC1NC(=O)Nc1ccccc1` (stereo unspecified), the activation is 0.836% (inactive).

On to `CCOP(=S)(OCC)SCC(=O)NC(C)C`, for which the activation is -0.0599% (inactive).

`CCOc1nc(NC)nc(NC(=O)NS(=O)(=O)c2ccccc2C(=O)OC)n1`: the activation was -5.96% (inactive).

As to `C/C(=N\NC(=O)Nc1cc(F)cc(F)c1)c1ncccc1C(=O)O`, the activation is -1.04% (inactive) and 1.35% (inactive).

As to `C=CCC1=C(C)[C@@H](OC(=O)[C@@H]2[C@@H](C=C(C)C)C2(C)C)CC1=O`, the activation was 0.97% (inactive).

As to `C=CC(=O)OCCCCCC(C)C`, the activation was -4.19% (inactive).

For `CCC(C)n1c(=O)[nH]c(C)c(Br)c1=O` (stereo unspecified), the activation was -1.24% (inactive).

In the case of `CCN(CC)C(=O)C(C)Oc1cccc2ccccc12` (stereo unspecified), the activation was -0.234% (inactive).

With `CCCCC(CC)C(=O)Cl` (stereo unspecified), the activation is -0.76% (inactive).

For the compound `CNC(=O)Oc1ccc(N(C)C)c(C)c1`, the activation was 2.89% (inactive).

A short description of a further test: qHTS assay for small molecule activators of the nuclear factor-kappa B (NF-kB) signaling pathway (AID 651749; active = well fitted activation curve with a large enough effect in the signal ratio; the % refers to the signal ratio; also: series mostly up to about 77 µM). The settings on record: NF-kB-bla ME-180 cells, beta-lactamase FRET ratio, 16 h; activation: hits give high values. The method in brief:
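Readout: beta-lactamase reporter driven by an NF-kB response element, detected fluorescently as loss of FRET. Cells were the ME-180 line, treated 16 hr at 37C with pin-transferred compound.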
Take `O=S(=O)(c1ccc(O)cc1)c1ccc(O)cc1`: the activation was -0.813% (inactive).

Turning to `Cc1ccccc1C(=O)Nc1cccc(OC(C)C)c1`, the activation is 0.221% (inactive).

For the compound `O=c1[nH]c2ccccc2c(=O)o1`, the activation is -0.747% (inactive).

`COC(=O)c1ccccc1CS(=O)(=O)NC(=O)Nc1nc(OC)cc(OC)n1`: the activation is -0.866% (inactive).

On to `CCC[CH2][Sn]([CH2]CCC)([O]C(C)=O)[O]C(C)=O`, for which the activation was 0.746% (inactive).

`O=P(O)(O)CCCl`: the activation was 1.25% (inactive) and -0.207% (inactive).

For `CCCCN(CC)C(=O)SCCC`, the activation was -0.995% (inactive).

Turning to `NS(=O)(=O)C(F)(F)C(F)(F)C(F)(F)C(F)(F)C(F)(F)C(F)(F)C(F)(F)C(F)(F)F`, the activation was 3.4% (inactive).

As for `CCOP(=O)(NC(C)C)Oc1ccc(S(C)=O)c(C)c1` (stereo unspecified), the activation is 0.567% (inactive).

As to `Clc1ccc([C@]2(Cn3cncn3)C[C@H](Br)CO2)c(Cl)c1`, the activation was -1.6% (inactive) and -1.96% (inactive).

`CCCCC(CC)COC(=O)Cl` (stereo unspecified): the activation was -0.442% (inactive).

In the case of `CC1CCCCC1NC(=O)Nc1ccccc1` (stereo unspecified), the activation was -4.02% (inactive).

As for `CCOP(=S)(OCC)SCC(=O)NC(C)C`, the activation was 0.608% (inactive).

Turning to `CCOc1nc(NC)nc(NC(=O)NS(=O)(=O)c2ccccc2C(=O)OC)n1`, the activation was 1.48% (inactive).

In the case of `C/C(=N\NC(=O)Nc1cc(F)cc(F)c1)c1ncccc1C(=O)O`, the activation was 0.367% (inactive) and -2.66% (inactive).

For `C=CCC1=C(C)[C@@H](OC(=O)[C@@H]2[C@@H](C=C(C)C)C2(C)C)CC1=O`, the activation was -0.0415% (inactive).

`C=CC(=O)OCCCCCC(C)C`: the activation is 1.07% (inactive).

In the case of `CCC(C)n1c(=O)[nH]c(C)c(Br)c1=O` (stereo unspecified), the activation is 0.0195% (inactive).

`CCCCC(CC)C(=O)Cl` (stereo unspecified): the activation is -0.95% (inactive).

As for `Cc1c(F)c(F)c(COC(=O)C2C(/C=C(\Cl)C(F)(F)F)C2(C)C)c(F)c1F` (stereo unspecified), the activation was -3.24% (inactive).

For `Nc1ccc([N+](=O)[O-])cc1Cl`, the activation was 0.235% (inactive).

With `CNC(=O)Oc1ccc(N(C)C)c(C)c1`, the activation is -0.493% (inactive).

A short description of another test: qHTS assay for environmental chemicals that activate the Aryl hydrocarbon Receptor (AhR) signaling pathway (AID 651777). Also: nearly all actives have a fitted effect of over 15% in size. To be noted: 1A2-DRE human hepatoma cells, luciferase, 24 h; activation: hits give high values. In a few lines:
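Measured luciferase activity, read 30 min after One-Glo addition at room temperature, from human hepatoma cells bearing a dioxin response element–CYP1A2 promoter reporter and exposed to compound for 24 hr at 37 C.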
For the compound `O=S(=O)(c1ccc(O)cc1)c1ccc(O)cc1`, the activation is -1.25% (inactive).

Regarding `COc1ccc(O)c(C(C)(C)C)c1`, the activation is 3.77% (inactive).

Turning to `O=[N+]([O-])c1ccc(Oc2ccc(C(F)(F)F)cc2[N+](=O)[O-])cc1`, the activation was 9.12% (inactive).

With `CN(C)P(=O)(N(C)C)N(C)C`, the activation was 0.845% (inactive).

On to `CCOc1ccc(C(C)(C)COCc2cccc(Oc3ccccc3)c2)cc1`, for which the activation is 1.55% (inactive).

Consider `O=c1[nH]c2ccccc2c(=O)o1`, for which the activation is 0.82% (inactive).

As to `COc1ccc(C(O)(c2cncnc2)C2CC2)cc1` (stereo unspecified), the activation is -0.591% (inactive).

With `CN(C)c1nc(=O)n(C2CCCCC2)c(=O)n1C`, the activation was 0.25% (inactive).

Take `C=CC1(C)OC(=O)N(c2cc(Cl)cc(Cl)c2)C1=O` (stereo unspecified): the activation is -0.237% (inactive).

For the compound `COC(=O)c1ccccc1CS(=O)(=O)NC(=O)Nc1nc(OC)cc(OC)n1`, the activation was -0.954% (inactive).

As for `CCC[CH2][Sn]([CH2]CCC)([O]C(C)=O)[O]C(C)=O`, the activation was -0.036% (inactive).

For `O=P(O)(O)CCCl`, the activation is -0.0383% (inactive) and -0.0843% (inactive).

For the compound `CCCCN(CC)C(=O)SCCC`, the activation is 0.496% (inactive).

Regarding `NS(=O)(=O)C(F)(F)C(F)(F)C(F)(F)C(F)(F)C(F)(F)C(F)(F)C(F)(F)C(F)(F)F`, the activation was 4% (inactive).

With `CCOP(=O)(NC(C)C)Oc1ccc(S(C)=O)c(C)c1` (stereo unspecified), the activation is 3.87% (inactive).

Turning to `COP(=S)(OC)Oc1nc(Cl)c(Cl)cc1Cl`, the activation is 0.0215% (inactive).

Take `CCOP(=O)(O)C(N)=O`: the activation is -2.02% (inactive).

Regarding `COC(=O)c1ccccc1S(=O)(=O)NC(=O)N(C)c1nc(C)nc(OC)n1`, the activation was 0.249% (inactive).

`Clc1ccc(C(Cl)(Cl)Cl)cc1`: the activation is 0.701% (inactive).

In the case of `CCOC1Oc2ccc(OS(C)(=O)=O)cc2C1(C)C` (stereo unspecified), the activation was 1.08% (inactive).

For the compound `COCc1cnc(C2=NC(C)(C(C)C)C(=O)N2)c(C(=O)O)c1` (stereo unspecified), the activation was 1.65% (inactive).

`Clc1ccc([C@]2(Cn3cncn3)C[C@H](Br)CO2)c(Cl)c1`: the activation is -0.98% (inactive) and 1.78% (inactive).

For `CCNc1nc(NC(C)(C)C)nc(SC)n1`, the activation was 0.606% (inactive).

`CCCCC(CC)COC(=O)Cl` (stereo unspecified): the activation is 2.75% (inactive).

Turning to `CC1CCCCC1NC(=O)Nc1ccccc1` (stereo unspecified), the activation is 6.72% (inactive).

For the compound `CCOP(=S)(OCC)SCC(=O)NC(C)C`, the activation was 0.496% (inactive).

Regarding `CCOc1nc(NC)nc(NC(=O)NS(=O)(=O)c2ccccc2C(=O)OC)n1`, the activation was 0.873% (inactive).

For the compound `C/C(=N\NC(=O)Nc1cc(F)cc(F)c1)c1ncccc1C(=O)O`, the activation is 0.312% (inactive) and 2.08% (inactive).

For `C=CCC1=C(C)[C@@H](OC(=O)[C@@H]2[C@@H](C=C(C)C)C2(C)C)CC1=O`, the activation is 1.77% (inactive).

With `C=CC(=O)OCCCCCC(C)C`, the activation is -0.0847% (inactive).

Regarding `CCC(C)n1c(=O)[nH]c(C)c(Br)c1=O` (stereo unspecified), the activation is 4.91% (inactive).

Turning to `COP(=S)(OC)Oc1ccc([N+](=O)[O-])c(C)c1`, the activation is 2.78% (inactive).

Turning to `CCN(CC)C(=O)C(C)Oc1cccc2ccccc12` (stereo unspecified), the activation is 1.45% (inactive).

For the compound `CCCCC(CC)C(=O)Cl` (stereo unspecified), the activation was 0.633% (inactive).

With `CC(Oc1cc(Cl)c(Cl)cc1Cl)C(=O)O` (stereo unspecified), the activation was 2.71% (inactive).

In the case of `Cc1c(F)c(F)c(COC(=O)C2C(/C=C(\Cl)C(F)(F)F)C2(C)C)c(F)c1F` (stereo unspecified), the activation was 0.802% (inactive).

Consider `Nc1ccc([N+](=O)[O-])cc1Cl`, for which the activation was 3.47% (inactive).

For `CNC(=O)Oc1ccc(N(C)C)c(C)c1`, the activation is 3.59% (inactive).
